Data from PubChem BioAssay AID1508600 (Functional Genomics Laboratory (NCATS/FGL), 2020).
In all, about 53,000 sequences went through this assay and about 3,700 (7%) were called active. The entries come from a sample that favours actives as a whole. Values without a mark were called inactive.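 How the source made its calls: active means gene knockdowns whose robust z-score for IL-1 alpha signal is at least 2 or at most -2, so actives lie on both sides; inactive means the rest.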

test: Components of the Cytosolic LPS Sensing Pathway: Gene Identification via Genome-wide siRNA Screen; conditions: RAW264.7 macrophages, IL-1a HTRF, actives lie on both sides, screened at 100 nM (by protocol), cells primed 5 h with Pam3CSK4 first;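 further: robust z of the log signal after scaling to non-targeting control siRNA wells of the plate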
Outline: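 Supernatant IL-1a by HTRF from RAW264.7 cells primed with Pam3CSK4 (5 hours) and transfected with LipidA (24 hour) after 48h siRNA knockdown at 100 nM; cell viability checked with CellTiter-Glo.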

Sequence | z-score
GCCAGUGCAUGAAAGAUAUTT against Kansl1l | -0.772
GGAGCUGUUGAAAGAAUAUTT against Relt | 2.63 (active)
GCUAAAUUCUUUCCUGAAGTT against Rdx | -1
GGAAACACCUUUGAGGCUCTT against Kndc1 | -1.88
GGCUCUGAGACACAUCUACTT against Cpt1b | -0.562
CCACGGAGACAACUUAGUATT against Scfd2 | 0.568
GGGAAUGGAAGAAUAUUCUTT against Dppa2 | 1.61
GGUGUGAUGGAGUUCUUAUTT against Ndufs1 | -0.94
GCUGAAGACACUCUGUGAATT against Ehbp1l1 | -1.7
GGCUUCAAGGACUUUACAATT against Mefv | 1.62
GGGAAUGUCUGAAAGUCCCTT against Klhdc10 | 0.66
CCUAACCAAGAUCCAAUCUTT against 6330549D23Rik | -2.85 (active)
GCUUCUAGGGACCUAUUAATT against Dhx30 | -0.0854
GCCAUGCCUUAAUCUUGGUTT against Cd300lf | 0.0466
GGAAUCAACUUGGUGGCUCTT against Rxrg | -0.0611
GCAAUUUGAGCAGUAUGUATT against Cpsf7 | -2.85 (active)
GGUCUUUGUACAUCAAUGUTT against Zfp677 | -0.241
GCUGCUUAAGUACAUCAGATT against Grm4 | -0.401
GGUCGCACAAGGUAUUAUATT against AI661453 | -0.402
GCUUAAGGAUCCAUAAUGUTT against Musk | 0.981
GGAAACAAGAAGAACGAUGTT against Camk2a | 1.47
GCCCAUCAGAUGGCAAGAUTT against Pisd | 1.09

Sequence | z-score
CCUCUACUCAAGUUUACUUTT against Casq2 | 0.417
GGCCAUUAUUCGUGAGUUGTT against Armc10 | 2.11 (active)
GGAGCUACACACAUAGGAATT against Clec2h | 0.891
GGGCAUUGUUGAGCACCUUTT against Pgap6 | -1.81
GUGAGAAGUUGUGUAGAGCTT against Fmc1 | 1.84
GGUGAGAUAGGUCUAGUUGTT against Col10a1 | -0.273
GCUCUAUAGUGACCAAUGUTT against Gcgr | -0.072
GGACAUCGGAUUCUACACCTT against Psg19 | 0.531
GCACUAGCAGACUAGGUGATT against Zbtb26 | -2.07 (active)
GCCAUGAUGACUAACCUUATT against Dbpht2 | -1.27
GGACUGUAUGUGGAAUGGCTT against Bmyc | -0.46
CGGAGCAUGAGCCAGAUAUTT against Eipr1 | -0.266
GCAGGCAUUCUGCUCUAUATT against Oxgr1 | 1.01
GGGUGACCUUUCCAGAUGATT against Cldn13 | -0.846
GGAAAACAAGAGGUGAUCUTT against Bfar | -1.62
GGCAAAGAAUGCACUUUCUTT against Elapor2 | -0.536
GCAGGGAAUAGCAAACUUATT against Nfil3 | 1.18
CCUCCAGAUAAGAAUGUGCTT against Fnip1 | -1.34
GGGCAAGUACAAGCGUAACTT against Jph4 | -1.5
GGCUGUGCUCCUUGUUAGUTT against Olfr1143 | -0.083
GGAGGUUUUCAUGGUUAUCTT against Nrgn | 0.0293
GGACGAUCAUGACAAGAUGTT against Psmb2 | -2.35 (active)

Sequence | z-score
CCUACUGGUUGAAAAUAUUTT against Tceanc2 | 1.16
GGACGUGGAAAACCACAGUTT against Nphp4 | 0.0474
GGCUGACUGGACAAUAAAGTT against Krt85 | -1.28
CCUUUAAAAGUACCAACCCTT against B9d1 | 0.679
GGGAUGAGUACAAGAAAAATT against Nsun3 | -0.927
GGGUUAUCUAUGCAAAUCCTT against Odc1 | 0.569
GGACUUGAUUAUCUACACUTT against Stk24 | -2.24 (active)
CCUAAAGGUUCCCAACAGUTT against Serpinb3d | -0.517
CCGGGUCAUUAUCUAUCAATT against Puf60 | -0.383
GCCAAUUGAGUCGUCUAUCTT against Rps6ka1 | 2.41 (active)
GGAGGACAAUGAGGACGAUTT against Chrac1 | 2.1 (active)
GGAAGAUACAAGUCUUUUUTT against Akap12 | 1.85
GGUUAAUUCCAACAAAGCATT against Orc4 | -0.529
GCGGGCCAUAAAGAGACAUTT against Timm17a | -0.164
GACAAGCAAUAAAGAAAGATT against Lce1l | -1.45
CCCACAAAUUAAAGUCCGCTT against Cldn16 | 0.926
GGAUCAAUGUGGUACCUAUTT against Sf3a1 | -2.79 (active)
GGCUCAACGGCUUAGGGAATT against B3gat3 | 1.42
GCCUCACUUGAUGAAAUGGTT against Sccpdh | -2.13 (active)
GGUCCUGAAUUUCAUCCUUTT against B4galnt2 | 0.459
GGAACUGCUCGACAAAGCUTT against Primpol | -2.53 (active)
GGAAGAAGCUGAGGAAAGCTT against Spata1 | 0.15

Sequence | z-score
GCCGUCUUGUGUGUAUCAATT against Olfr1342 | -0.186
GGAAGAGGAGGAAAACUUGTT against Fam135b | -0.653
GGAGCUCAAACAGGAGAACTT against Lhfpl4 | 0.383
GGUGUAUAGCUGUUGUGGGTT against Dennd2d | -1.41
GGCCGACCUUUCUAUCAAUTT against Rasip1 | -0.0174
GAAAUGCAAGACUCUGCACTT against 1700020L24Rik | -2.66 (active)
UCAGCGAGCUUUAACCUUUTT against Olfr1028 | 0.26
GCUCCUGAACUAAUACAAGTT against Melk | 5 (active)
CGCAUUACAUUAGCCAAAATT against Ttc28 | 1.21
UAUCGUCCACAACUACUCATT against Epn1 | 1.14
GGGAUACUCCAGACAAGGUTT against Usp17ld | 0.142
GGAGGGCAUCCUCUUCAAATT against Drc3 | 0.312
GGACAAGUCGAAGAGUGAGTT against Ing1 | -2.26 (active)
GUGUCAUUUCCCGGGACAUTT against Atp5g1 | 1.64
GGGAGAGUGGAUCAUCAAUTT against P2ry10 | -0.0942
GGAAGAAUAAAGUGCUUUGTT against Chga | 2.27 (active)
CCAACGAAGCCAAUAAAUGTT against Pmis2 | -2.12 (active)
GGUGAGGAGGAAAUCCUGCTT against Rdh10 | -1.21
GGCUGAUGUGAUGAUUGUATT against Ndufs7 | 2.3 (active)
ACAUACCAGUCUCUGUACCTT against Pigu | -1.56
GGGAAGCAGAAAUGAGAAATT against Pdcd5 | 0.135
GGACAAAUUGUAUGGCGAATT against Hecw2 | -0.402

Sequence | z-score
CCGUCACUUUUAACCAUGUTT against Speg | 4.19 (active)
GGGAAAGAUAAGCUCAAGGTT against Sh2d2a | 1.32
GGCGAUUUACAACUUUGGATT against H2aw | 0.0941
GCUGUGACAGAAGCUUUCGTT against Vars2 | -0.201
GGACAAGAACUUAGUGAUGTT against Emc9 | 0.522
CCGAAGCAUUUUCCCAUCUTT against Slc22a20 | -0.293
GGUAAAAAGUACAAGUGGGTT against Slc17a5 | -0.909
GCCAUACUUCCCUACAAAATT against Kctd19 | 0.233
GGUGAACAGUUGAUUUCAUTT against Smim10l2a | 1.48
CCGAUGACAAUCGGCCCUUTT against Gja8 | 0.74
CCGAUUUAACUGAAUUUGCTT against Acaa2 | 0.342
UCCUAGAGUCAUCAUCAUATT against A530064D06Rik | -0.44
CGGCUCCAGGCAAAUAUGGTT against Ezh1 | -1.64
GGACCAGCUGAAGAUGGGATT against Pced1b | -1.1
GGGUUCAAGAGAUGGGAAUTT against Efna5 | 0.453
CCCAUGAUCUGGAAGAGACTT against Il1a | -2.08 (active)
GCUAAGGACACAAAAUCCATT against Slc38a10 | 0.129
CCUGUCAUCACACUCGAGGTT against Coro6 | -0.00248
GGUACAAUCCCAGAUUUGATT against Smc3 | -2.37 (active)
GGGCUGAUGAGCAAAGCAUTT against Setd4 | -1.01
